PLC-beta3 inh: blocks human PLC-beta3 enzyme activity | Purified PLC-beta3, fluorogenic substrate, fluorescence | inhibition, % at 12.2 µM | actives 0.18% (n = 370,000); in the data active means inhibition above about 11%;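 further: 0% = median of compound wells on plate and 100% = full blocker control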
bovine MsrA act: activates bovine MsrA enzyme | purified bovine MsrA, absorbance read-out | activation, % at 10.6 µM | actives 0.3% (n = 360,000); in the data active means activation above about 7.5%;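 further: 0% = vehicle and 100% = reference activator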
MsrA inh: bovine MsrA inhibition; purified bovine MsrA, absorbance read-out; inhibition, % at 15.5 µM; actives 0.75% (n = 360,000); AID 651718; in the data active means inhibition above about 4.5%;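 further: 0% = vehicle wells with enzyme and 100% = reference inhibitor wells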
PLCg1 inh: blocks human PLC-gamma1 enzyme activity | P19174 | purified PLC-gamma1, fluorogenic substrate, fluorescence | inhibition, % at 12.2 µM | actives 0.84% (n = 370,000) | AID 720700; in the data active means inhibition above about 9.5%
Target sequence (P19174 whole entry, looked up): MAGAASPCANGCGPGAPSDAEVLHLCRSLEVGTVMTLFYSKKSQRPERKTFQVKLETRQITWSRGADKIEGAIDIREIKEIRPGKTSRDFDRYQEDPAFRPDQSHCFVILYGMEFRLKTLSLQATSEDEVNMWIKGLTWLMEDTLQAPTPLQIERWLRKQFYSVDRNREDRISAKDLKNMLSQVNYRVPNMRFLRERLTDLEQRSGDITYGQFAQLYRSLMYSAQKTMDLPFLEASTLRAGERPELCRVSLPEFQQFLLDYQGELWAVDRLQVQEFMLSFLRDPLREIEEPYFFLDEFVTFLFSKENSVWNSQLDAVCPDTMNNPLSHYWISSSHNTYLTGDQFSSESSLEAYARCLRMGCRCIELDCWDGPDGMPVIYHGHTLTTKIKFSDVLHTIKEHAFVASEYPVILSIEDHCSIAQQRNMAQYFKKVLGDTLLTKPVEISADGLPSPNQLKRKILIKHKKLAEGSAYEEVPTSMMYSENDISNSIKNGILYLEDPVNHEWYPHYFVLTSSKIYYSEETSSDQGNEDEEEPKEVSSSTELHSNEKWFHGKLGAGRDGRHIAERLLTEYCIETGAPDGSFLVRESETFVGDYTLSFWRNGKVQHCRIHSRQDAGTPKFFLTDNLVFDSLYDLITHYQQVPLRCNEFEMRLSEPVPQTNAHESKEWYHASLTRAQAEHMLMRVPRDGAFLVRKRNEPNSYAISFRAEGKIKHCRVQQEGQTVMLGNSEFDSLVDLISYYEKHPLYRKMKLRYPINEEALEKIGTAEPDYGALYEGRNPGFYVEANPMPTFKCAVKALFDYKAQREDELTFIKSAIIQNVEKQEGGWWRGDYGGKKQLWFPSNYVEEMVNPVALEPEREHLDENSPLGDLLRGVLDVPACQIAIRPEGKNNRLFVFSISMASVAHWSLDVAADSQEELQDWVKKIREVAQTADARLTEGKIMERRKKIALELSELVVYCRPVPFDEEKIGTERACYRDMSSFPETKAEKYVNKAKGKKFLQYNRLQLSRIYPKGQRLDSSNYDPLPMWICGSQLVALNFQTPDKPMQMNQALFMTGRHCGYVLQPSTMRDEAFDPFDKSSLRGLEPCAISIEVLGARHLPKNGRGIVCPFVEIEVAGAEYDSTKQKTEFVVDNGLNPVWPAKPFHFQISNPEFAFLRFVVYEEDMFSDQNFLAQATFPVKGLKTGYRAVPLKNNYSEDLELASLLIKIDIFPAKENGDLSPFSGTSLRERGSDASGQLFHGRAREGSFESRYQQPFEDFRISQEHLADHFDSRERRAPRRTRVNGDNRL
MsrA activ conf: bovine methionine sulfoxide reductase A activation confirmed | shares compounds with bovine MsrA act | purified bovine MsrA, absorbance read-out | activation, % at 10.6 µM | actives 12% (n = 1,000) | AID 602270; in the data active means activation above about 4%;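 further: enzyme coupled to thioredoxin and thioredoxin reductase with NADPH; 0% = vehicle wells and 100% = reference activator wells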
* hit, by the source's call; i = inactive; nt = no result given; ! = a repeat was not active. The list is not random: actives were taken first. Their share in the collection is about 1.9%.

SMILES	PLC-beta3 inh	bovine MsrA act	MsrA inh	PLCg1 inh	others
CCCCSc1nc2sc3c(c2c(=O)n1-c1ccc(OC)cc1)CCN(C)C3	-73	-3	0	-57
Cc1ccc(/C=N/NC(=O)c2ccccn2)o1	-6	-6	2	-1
c1ccc(Cn2nnc3ccccc32)cc1	-2	-2	-1	3
Cc1oc(CC(C)C)cc1C(=O)Nc1cccc2ccccc12	2	7.8*	0	2	MsrA activ conf=0
CCN1CCN(C2=C(NS(=O)(=O)c3ccc(Br)cc3)C(=O)c3ccccc3C2=O)CC1	-7	8.2*	1	2	MsrA activ conf=2
COc1ccc(-c2oc3ccc(-c4ccc(OC)nc4)cc3c2C#CC2(O)CCCCC2)cc1	-22	0	2	-16
O=c1sc(N2CCN(c3ccc(F)cc3)CC2)nc2ccsc12	1	7.8*	1	0	MsrA activ conf=-2
COc1cccc(NC(=O)C(C)OC(=O)c2n[nH]c3ccccc23)c1 (stereo unspecified)	-13	16*	-1	-2	MsrA activ conf=0
CCC(CO)NCc1cc(OC)c(OCC(=O)NCCc2ccccc2)cc1Br (stereo unspecified)	2	9.0*	0	-3	MsrA activ conf=-1
Nc1[nH]c(C(=O)c2ccccc2)c(-c2ccc3ccccc3c2)c1C(=O)NCc1cccc2ccccc12	-22	nt	2	-17
CC(C)Cn1[nH]c2c3c(ccc2c1=O)C(=O)c1ccccc1C3=O	nt	7.8*	nt	nt	MsrA activ conf=3
CN(c1ccc(C(=O)Nc2ccc(Cl)cn2)cc1)S(=O)(=O)c1ccccc1	-9	-6	0	0
CC(=O)Nc1ccc2c(=O)n(-c3ccccc3)sc2c1	2	7.7*	4	-2	MsrA activ conf=4
Nn1c(SCC(=O)NC2CCCc3ccccc32)nnc1-c1cccs1 (stereo unspecified)	1	8.7*	1	3	MsrA activ conf=0
CCCCN1C(C(=O)Nc2cc(C)on2)=C(O)c2ccccc2S1(=O)=O	-287	-3	3	-263
O=S1(=O)N[C@@H](Cc2ccccc2)COc2cc(N3CCCCC3)ccc21	-1	nt	0	0
NS(=O)(=O)c1ccc(CCNC(=O)CSc2nc3c(sc(=S)n3-c3ccccc3)c(=O)[nH]2)cc1	4	-1	3	8
O=C1N[C@@H](Cc2ccccc2)COC(=O)[C@H](Cc2ccc(F)cc2)C/C=C\C[C@H]1CC(=O)N(CCO)Cc1ccccc1	2	19*	-2	-1	MsrA activ conf=-1
COc1ccc2oc(-c3ccco3)cc(=O)c2c1	i	-2	3	i
CCOC(=O)c1cc(C)nc(SC)c1C#N	-8	-2	0	0
C=CCN1C(=O)[C@@H](CC(=O)N2CCSCC2)[C@]2(C(=O)OCC)CCCCC/C=C/12	1	nt	nt	-1
COc1ccc(NC(=O)COc2ccc(CNCCCN3CCOCC3)cc2OC)cc1	6	0	1	10*
O=c1c2ccccc2sn1-c1ccccc1	1	12*	1	-2	MsrA activ conf=13*
c1cc(SSc2ccncc2)ccn1	-4	10*	2	0	MsrA activ conf=-2
CC(C)N1C(=O)c2ccccc2NC(=O)C1C(=O)NCc1ccccc1 (stereo unspecified)	0	nt	2	2
SMILES	PLC-beta3 inh	bovine MsrA act	MsrA inh	PLCg1 inh	others
CCC1CCc2sc(C(=O)N(C)CC(=O)Nc3cccc(OC)c3)cc2C1 (stereo unspecified)	-9	11*	-1	-2	MsrA activ conf=-1
CC(=O)NC1(c2ccc(F)cc2)CCN(C(=O)Nc2ccc(F)cc2F)CC1	0	8.6*	-1	2	MsrA activ conf=0
CN1CCN(C(=O)CN(c2cccc(Cl)c2)S(=O)(=O)c2ccccc2)CC1	3	11*	-1	0	MsrA activ conf=-1
CCN1C(=O)C2(C(C(=O)c3ccc(C)o3)=C(O)C(=O)N2CCCN2CCOCC2)c2ccccc21 (stereo unspecified)	-3	8	1	-3
Cn1c(=O)c2cc(NC(=O)NCCc3cccs3)ccc2n1C/C=C/c1ccccc1	nt	-4	nt	nt
CN(C(=O)[C@@H](Cc1ccccc1)NC(=O)[C@H]1O[C@@H](n2cnc3c(=O)[nH]c(N)nc32)[C@H](O)[C@@H]1O)C1CCCCC1	-2	nt	0	0
Cc1nc2ccccn2c(=O)c1NC(=O)c1cccc2ccccc12	-21	-4	4	-16
COc1cc(C(=O)Oc2cc(C)cc(C)c2)cc(OC)c1OC	1	8.8*	0	-1	MsrA activ conf=-3
CCCC(=O)OCC(=O)Nc1cc([N+](=O)[O-])ccc1OC	-1	-9	4.6*	-2
Nc1ccn([C@@H]2O[C@H](C(=O)N[C@H](Cc3ccccc3)C(=O)N3CCN(C(=O)N4CCOCC4)CC3)[C@@H](O)[C@H]2O)c(=O)n1	6	nt	1	0
O=[N+]([O-])c1ccc(N2CCN(S(=O)(=O)c3ccc(Cl)cc3)CC2)cc1NCc1cccnc1	2	-9	1	-1
COC(=O)C1=C(C)N(C)C(=NCc2ccccc2C(F)(F)F)NC1CCc1ccccc1 (stereo unspecified)	2	nt	-1	0
CCCCCn1cc(CCC(=O)Nc2ccc(N(C)c3ccccn3)cc2)c2ccccc21	-36	nt	0	-30
O=[N+]([O-])c1ccc(/C=N/NC2=NS(=O)(=O)c3ccccc32)cc1	3	-4	2	2
COc1ccc2c(c1)CC1c3c(cc4c(c3-2)OCO4)CC[N+]1(C)[O-] (stereo unspecified)	-28	0	0	-30
O=C(NCCc1ccc(Cl)cc1)C(=O)Nc1cc2c3c(c1)CC(=O)N3CCC2	-4	17*	0	2	MsrA activ conf=-2
CN(C)c1ccc(C=c2c3ccccc3n3c2cc(-c2ccccc2)[n+]3C)cc1	-96	9.8*	2	-77	MsrA activ conf=1
COc1cc(NS(=O)(=O)c2ccc(NS(=O)(=O)c3ccc(NC(C)=O)cc3)cc2)nc(OC)n1	-5	-3	-1	-1
COCCN1C(=O)c2cc(C(=O)Nc3ccc(OC)c(OC)c3)ccc2C1Nc1ccc(OC)c(OC)c1 (stereo unspecified)	6	12*	2	4	MsrA activ conf=-1
CCc1nc2ccc(C(=O)N(C)Cc3ccco3)cn2c1N(C)Cc1ccc(OC)cc1	-6	-1	-1	0
COc1ccccc1C(=O)N1CCN(C(=O)[C@H](CCc2ccccc2)NC(=O)[C@H]2O[C@@H](n3cnc4c(N)ncnc43)[C@H](O)[C@@H]2O)CC1	4	nt	-1	-1
O=C(CCNS(=O)(=O)c1cccc2nonc12)Nc1ccc(Cl)cc1	0	13*	0	2	MsrA activ conf=1
CCOc1ccc(N(C)S(=O)(=O)c2cc(-c3cc(C)no3)ccc2OC)cc1	-10	-2	1	1
O=[N+]([O-])c1cccc2c(N3CCCC3)ccnc12	-1	20*	2	4	MsrA activ conf=12*
COc1ccc(C2=CC3=C(Br)C(=O)C(C)(O)C(=O)C3=CO2)cc1 (stereo unspecified)	nt	-4	nt	nt
SMILES	PLC-beta3 inh	bovine MsrA act	MsrA inh	PLCg1 inh	others
CN1CCN(C(c2ccccn2)c2cc(Cl)c3cccnc3c2O)CC1 (stereo unspecified)	-42	18*	2	-19	MsrA activ conf=-2
CC(C)[C@H](NC(=O)c1ccc(Cl)cc1Cl)C(=O)N1CCC[C@H]1C(=O)NCc1ccccc1	0	nt	1	0
CCOC(=O)c1c2c(n(-c3ccc(OC)cc3)c1C)C(=O)C(=O)c1ccccc1-2	nt	7.7*	nt	nt	MsrA activ conf=6.2*
Cn1c(-c2sccc2OCc2ccc(Cl)cc2Cl)n[nH]c1=S	-7	17*	1	-7	MsrA activ conf=-1
Cc1cccc(NNC(=S)Nc2c(C)cccc2C)c1	-8	8.0*	1	-1	MsrA activ conf=1
O=C(N[C@H](C(=O)N1CCC[C@H]1C(=O)NC1CCCC1)C1CCCCC1)c1ccccn1	3	nt	-1	2
CC(C)OC(=O)c1sc2nc(-c3ccccc3)ccc2c1N	i	8.8*	1	-446	MsrA activ conf=0

Screening data deposited in PubChem BioAssay by The Scripps Research Institute Molecular Screening Center.
